Measured values as given in PubChem BioAssay (NCATS).
Records with an inconclusive call do not appear. For some of these results: Results with a measured potency or affinity are listed apart. Activity calls are given as the source filed them.

Columns and labels:
[1] = Ebola virus entry assay, green fluorescence channel
[2] = Ebola virus entry assay, blue channel fluorescence
[3] = Ebola virus entry assay, green fluorescence channel; remark: listed apart in the source
[4] = Ebola virus entry assay, ratio channel readout
[5] = Ebola virus entry assay, green channel fluorescence
[6] = Ebola virus entry assay, blue channel fluorescence; remark: listed apart in the source
[7] = Ebola virus entry assay, reporter ratio channel; AC50: Channel type: primary unless noted; outcome: Channel type: primary unless noted
[8] = Ebola virus entry assay, blue channel (ratio component)
[9] = qHTS profiling of the MIPE4 collection as inhibitors of Plasmodium falciparum (3D7) proliferation (AID 743344);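 note: scaled between DMSO vehicle wells and 0.29 µM artemisinin as full inhibition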; conditions: P. falciparum 3D7 in erythrocytes, SYBR Green DNA fluorescence, 72 h; at 28.5 µM (top of the series) unless noted
In short: (§1)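 Parasite DNA was quantified by SYBR Green I fluorescence (ex 485, em 535 nm) after overnight lysis in saponin/Triton buffer at room temperature. Cultures at 0.3% parasitemia and 2.5% hematocrit were first exposed to compound for 72 h at 37 C; signals were normalised to artemisinin (0.29 uM) and vehicle wells.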

[10] = qHTS profiling of the MIPE4 collection as inhibitors of Plasmodium falciparum (DD2) proliferation (AID 743345); conditions: P. falciparum Dd2 in erythrocytes, SYBR Green DNA, 72 h; at 28.5 µM (top of the series) unless noted
In short: as §1

[11] = qHTS profiling of the MIPE4 collection as inhibitors of Plasmodium falciparum (DD2) proliferation (Rep 2) (AID 743346); conditions: P. falciparum Dd2 in erythrocytes, SYBR Green DNA, 72 h; at 28.5 µM (top of the series) unless noted
In short: as §1

[12] = qHTS profiling of the MIPE4 collection as inhibitors of Plasmodium falciparum (HB3) proliferation (AID 743347);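 note: plate controls were DMSO vehicle wells for no effect and artemisinin wells for full effect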; conditions: P. falciparum HB3 in erythrocytes, SYBR Green DNA, 72 h; at 28.5 µM (top of the series) unless noted
In short: as §1

[13] = Ebola virus entry assay, blue channel fluorescence; remark: listed apart in the source
[14] = Ebola virus entry assay, ratio channel
[15] = qHTS Assay for Identifying Gametocytocidal Compounds (AID 743244; active = well fitted curve in the direction sought with a large enough effect;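 note: % is set by controls: 0 for no effect and ±100 for the full control effect; actives lower the fluorescent signal which means gametocytes are killed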); conditions: P. falciparum 3D7 stage III-V gametocytes, alamarBlue, 72 h; max response: stronger effect = lower value
In short: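 In this qHTS viability screen, late-stage 3D7 gametocytes are incubated with compound for 72 h, then with alamarBlue for 24 h; reduced resorufin fluorescence marks killing.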
Throughout, for efficacy: 0% is about no effect.

Row | Structure (SMILES) | efficacy [1] | outcome [2] | outcome [3] | outcome [4] | outcome [5] | outcome [6] | outcome [7] | outcome [8] | parasite growth, % of DMSO control [9] [%] | parasite growth remaining, % of DMSO control (lower = more inhibition) [10] [%] | parasite growth, % of control (lower = inhibition) [11] [%] | AC50 [2] | growth, % of control [12] [%] | outcome [13] | outcome [14] | max response [15]
1 | Nc1[nH]c(=O)ncc1F | 14.3% (inactive) | inactive | inactive | inactive | inactive | inactive | inactive | inactive |  |  |  |  |  |  |  | 
2 | CN(C)CCc1c[nH]c2ccc(C[C@H]3COC(=O)N3)cc12 | -13.2% (inactive) | inactive | inactive | inactive | inactive | inactive | inactive | inactive |  |  |  |  |  |  |  | 
3 | CC1Cc2ccccc2N1NC(=O)c1ccc(Cl)c(S(N)(=O)=O)c1 (centres undefined) | 11.5% (inactive) | inactive | inactive | inactive | inactive | inactive | inactive | inactive | 83.7 | 34.3 | 84.2 |  |  |  |  | 
4 | NCCCC(O)(P(=O)(O)O)P(=O)(O)O | 11.2% (inactive) |  | inactive | inactive |  |  | inactive [Channel type: confirmation] | inactive |  |  |  | 4.47 µM (active) |  |  |  | 
5 | CCOC(=O)c1ncn2c1CN(C)C(=O)c1cc(F)ccc1-2 | -22.5% (inactive) | inactive | inactive |  | inactive | inactive | inactive | inactive | 69.1 | 84.4 | 74.8 |  | 94.6 | inactive | inactive | 
6 | O=C1CCc2ccc(OCCCCN3CCN(c4cccc(Cl)c4Cl)CC3)cc2N1 | -27% (inactive) | inactive | inactive | inactive | inactive |  | inactive | inactive |  |  |  |  |  |  |  | 
7 | C#CCN(C)[C@H](C)Cc1ccccc1 | 21.9% (inactive) | inactive | inactive | inactive | inactive | inactive | inactive | inactive | 92.5 | 97.8 | 124 |  | 95.7 |  |  | -11.5% (inactive)
8 | COc1ccccc1OCC(O)COC(N)=O (centres undefined) | -13% (inactive) | inactive | inactive | inactive | inactive | inactive | inactive | inactive |  |  |  |  |  |  |  | 
9 | CN(C)/N=N/c1nc[nH]c1C(N)=O | -24.1% (inactive) | inactive | inactive | inactive | inactive | inactive | inactive | inactive |  |  |  |  |  |  |  | 
10 | NC(=O)OCC(COC(N)=O)c1ccccc1 | -25.6% (inactive) | inactive | inactive | inactive | inactive |  | inactive | inactive |  |  |  |  |  |  |  | 
11 | CC(C)(C(=O)O)c1ccc(C(O)CCCN2CCC(C(O)(c3ccccc3)c3ccccc3)CC2)cc1 (centres undefined) | -13% (inactive) | inactive | inactive | inactive | inactive | inactive | inactive | inactive |  |  |  |  |  |  |  | 
12 | CC(C)(C)C(=O)OCOP(=O)(COCCn1cnc2c(N)ncnc21)OCOC(=O)C(C)(C)C | -17.9% (inactive) | inactive | inactive | inactive | inactive | inactive | inactive | inactive |  |  |  |  |  |  |  | 
13 | O=C(O)COCCN1CCN(C(c2ccccc2)c2ccc(Cl)cc2)CC1 (centres undefined) | -24.1% (inactive) | inactive | inactive | inactive | inactive | inactive | inactive | inactive |  |  |  |  |  |  |  | 
14 | CCCC(CCC)C(=O)O | -11.7% (inactive) | inactive | inactive | inactive | inactive |  | inactive | inactive |  |  |  |  |  |  |  | 
15 | C[C@]12CC[C@H]3[C@@H](CCC4=CC(=O)CC[C@@H]43)[C@@H]1CC[C@@H]2OC(=O)CCc1ccccc1 | -39.3% (inactive) | inactive | inactive | inactive | inactive |  | inactive | inactive |  |  |  |  |  |  |  | 0.188% (inactive)
16 | CC(C(=O)O)c1cccc(C(=O)c2ccccc2)c1 (centres undefined) | 11.5% (inactive) | inactive | inactive |  | inactive | inactive | inactive | inactive |  |  |  |  |  | inactive |  | 
17 | NC(=O)N1c2ccccc2CC(=O)c2ccccc21 | -11.2% (inactive) | inactive | inactive |  | inactive | inactive | inactive | inactive |  |  |  |  |  | inactive |  | 
18 | O=C(O)P(=O)(O)O | -12.5% (inactive) | inactive | inactive | inactive | inactive | inactive | inactive | inactive |  |  |  |  |  |  |  | 
19 | CC1=NS(=O)(=O)c2cc(Cl)ccc2N1 | -18.7% (inactive) | inactive | inactive |  | inactive | inactive | inactive | inactive |  |  |  |  |  |  | inactive | 
20 | CCCNC(=O)NS(=O)(=O)c1ccc(Cl)cc1 | -18.6% (inactive) | inactive | inactive | inactive | inactive | inactive | inactive | inactive |  |  |  |  |  |  |  | 
21 | CC(C)NC[C@@H](O)COc1ccc(CC(N)=O)cc1 | -16.3% (inactive) | inactive | inactive | inactive | inactive | inactive | inactive | inactive |  |  |  |  |  |  |  | 
22 | COC(=O)[C@@H]1CC2=CC(=O)CC[C@]2(C)[C@@]23O[C@@H]2C[C@@]2(C)[C@@H](CC[C@@]24CCC(=O)O4)[C@H]13 | -15.8% (inactive) | inactive | inactive | inactive | inactive | inactive | inactive | inactive |  |  |  |  |  |  |  | 
